Laboratory results taken from PubChem BioAssay AID1740 (National Center for Advancing Translational Sciences (NCATS), 2009).
Results filed as inconclusive are left out. Where a call stands in place of a potency, no number is given. Unmarked numbers belong to inactive results. Activity calls are given as the source filed them. Calls come from the whole dose curve; as a rule, active = well fitted activation curve with a large enough effect; inconclusive = small, poorly fitted or top-dose-only effect; inactive = no such curve, though single readings can be large or run the other way.

Assay: Confirmation Concentration-Response Assay for Enhancers of SMN2 Splice Variant Expression
In short: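 Luciferase signal reports exon 7 inclusion from an SMN2-luciferase construct stably expressed in HEK293 cells. After 30-36 h compound exposure at 37C, One Glo reagent was added and luminescence read; sodium butyrate 4.5mM final served as control.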

| Structure (SMILES) | Potency | activation |
| --- | --- | --- |
| OCCCNc1nc(-c2ccc(Br)cc2)nnc1-c1ccc(Cl)cc1 | inactive | – |
| Cc1ccc(-c2nnc(-c3ccccc3)c(N3CCOCC3)n2)cc1 | – | 3.26% [at 9.48 µM] |
| OC[C@H]1O[C@@H](n2cnc3c(Nc4ccccc4)ncnc32)[C@H](O)[C@H]1O | 8910 nM (active) | – |
| CN(Cc1ccccc1)Cc1c(F)cccc1F | inactive | – |
| O=C(NCCc1cn2ccsc2n1)c1cccs1 | inactive | – |
| COc1nc(-c2ccccc2)nnc1-c1ccccc1 | 2510 nM (active) | – |
| Cn1c(C(=O)NCc2cccs2)cc2oc3ccccc3c21 | 2820 nM (active) | – |
| CCCSc1nnc2c(n1)OC(c1sccc1C)Nc1ccccc1-2 (configuration not stated) | 2000 nM (active) | – |
| Cn1cnc2c(NCc3ccco3)ncnc21 | inactive | – |
| O=C(Nc1nc(-c2ccc3ccccc3c2)cs1)C1CCN(S(=O)(=O)c2cccs2)CC1 | inactive | – |
| CC(C)(C)n1nnnc1C(c1ccc2ncccc2c1)N1CCSCC1 (configuration not stated) | inactive | – |
| Clc1ccc(-c2nnc(-c3ccc(Br)cc3)c(N3CCSCC3)n2)cc1 | – | -10.7% [at 9.48 µM] |
| COC(=O)C1=C(C)NC(=O)/C1=C\c1cc(C)n(-c2ccccc2F)c1C | inactive | – |
| CCCSc1nnc(Sc2nnnn2-c2ccccc2)s1 | inactive | – |
| c1ccc(-c2nnc(-c3ccccc3)c(-c3c[nH]c4ccccc34)n2)cc1 | inactive | – |
| COc1ccc(-c2csc(N3CCC(C(N)=O)(N4CCCCC4)CC3)n2)cc1 | inactive | – |
| Cc1oncc1C(=O)Nc1ccc(C(F)(F)F)cc1 | 7080 nM (active) | – |
| Cc1ccc(C2c3c(oc4ccccc4c3=O)C(=O)N2CCCN2CCOCC2)o1 (configuration not stated) | inactive | – |
| c1coc(CNc2ncnc3ccccc23)c1 | inactive | – |
| c1coc(CNc2ncnc3nc[nH]c23)c1 | inactive | – |
| Nc1ccccc1-c1nnn(CC(=O)N2CCCc3ccccc32)n1 | inactive | – |
| Fc1ccc(Oc2nc(-c3ccccc3)nnc2C(F)(F)F)cc1 | inactive | – |
| FC(F)C(F)(F)C1=CC(c2cccs2)=NCCN1 | inactive | – |
| Clc1ccc(-c2nnc(-c3ccccc3)nc2-c2c[nH]c3ccccc23)cc1 | – | -10.1% [at 9.48 µM] |
| Cc1ccc(-c2csc(NC(=O)C3CCN(S(=O)(=O)c4cccs4)CC3)n2)cc1 | inactive | – |
| NC(=O)C1(N2CCCCC2)CCN(c2nc(-c3ccccc3)cs2)CC1 | inactive | – |
| COc1nc(-c2ccc(Cl)cc2)nnc1C | inactive | – |
